Hits are enriched below; roughly 8% of the tested compounds scored in any of these assays.
KB-V1 MDR tox = qHTS assay for MDR1-selective chemotherapeutics: Primary screen using the drug-selected MDR subline cells KB-V1. Potency, µM (series often up to 46.1 µM), most hits filed as cytotoxic. 3.4% of 400,000 active. KB-V1 MDR cells viability, CellTiter-Glo, 72 h. AID 1347076, 2019; note: % is set by controls: 0 for no effect and ±100 for the full control effect; nearly all actives have a fitted effect of over 60% in size
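KB-V1, DMEM (no phenol red) + 10% FBS; cpd pin-transferred, titration series; 72 h, 37 degrees C; CellTiter-Glo, luminescence. Data normalized, curve-fit.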
SW480 rerep = A quantitative high throughput screen for small molecules that induce DNA re-replication in SW480 colon adenocarcinoma cells | SW480 DNA re-replication, Hoechst DNA content imaging, 48 h | Potency, µM (series often up to 46.1 µM), inactives show at the highest dose re-replication activation, usual class: activators | 1.8% of 340,000 active | AID 624297, 2012; note: % of control where 0% means no effect; nearly all actives have a fitted effect of over 55% in size
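Quantitative HTS format with DMSO vehicle controls; 48 hr drug incubation at 37 C, then 40 min Hoechst staining and scanning imager measurement at 405 nm excitation.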
HT1080 IDH1KD tx = qHTS for induction of synthetic lethality in tumor cells producing 2HG: qHTS for the HT-1080-IDH1KD cell line. 2% of 360,000 active. Potency, µM (highest dose often 46.1 µM), without a hit: at the highest dose activity, negative = toxicity, hits mostly cytotoxic. AID 686971, 2013. HT-1080 IDH1 knockdown viability, ATP luminescence, 48 h;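 note: 0% = DMSO wells and -100% = cell-free medium wells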
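HT-1080-IDH1KD cells (IDH1 knocked down), 750/well in RPMI with 5% FBS, treated with compound 48 h at 37 degrees C. Viability by CellTiter-Glo luminescence, normalised to DMSO and no-cell wells; concentration-response curves classed.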
HT1080NT lethal = qHTS for induction of synthetic lethality in tumor cells producing 2HG: qHTS for the HT-1080-NT fibrosarcoma cell line; HT-1080-NT fibrosarcoma viability, CellTiter-Glo ATP luminescence, 48 h; 1.6% of 360,000 active; AID 686970, 2013; Potency, µM (highest dose often 46.1 µM), inactives show top-dose activity, negative = less viability, hits mostly cytotoxic;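 note: NT is the 2HG producing partner of a matched IDH1 knockdown line; 0% = DMSO-treated cells and -100% = media-only wells without cells; nearly all actives have a fitted effect of over 55% in size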
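Read-out is CellTiter-Glo luminescence after 10 minutes at room temperature, following 48 hours' compound treatment of HT-1080-NT cells (750 cells/well, RPMI, 5% FBS, 37 degrees C).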
KB-3-1 tox = qHTS assay for MDR1-selective chemotherapeutics: Primary screen using the parental adenocarcinoma cell KB-3-1; KB-3-1 viability, CellTiter-Glo ATP luminescence, 72 h; Potency, µM (top dose mostly 46.1 µM), actives largely listed as cytotoxic; 1.4% of 400,000 active; note: % is set by controls: 0 for no effect and ±100 for the full control effect; nearly all actives have a fitted effect of over 60% in size
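Cytotoxicity measured as CellTiter-Glo luminescence after 72 h at 37 C. Compound titrations were pinned onto drug-naive KB-3-1 parental adenocarcinoma cells grown in DMEM with 10% FBS, and normalized data fitted to concentration-response curves.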
MCF10A rerep = A quantitative high throughput screen for small molecules that induce DNA re-replication in MCF 10a normal breast cells | 2.9% of 350,000 active | AID 624296, 2012 | Potency, µM (series often up to 46.1 µM), without a hit: top-dose activity, positive = re-replication, hits mostly activators | MCF 10A DNA re-replication, Hoechst nuclear intensity, 48 h; note: % of control where 0% means no effect; nearly all actives have a fitted effect of over 50% in size
The depositor's hits bear a star; i = inactive; ? = inconclusive; · = not tested or not shown; [ ] = remark or other dose. Calls come from the whole dose curve; as a rule, active = well fitted curve in the direction sought with a large enough effect; inconclusive = small, poorly fitted or top-dose-only effect, or another doubt; inactive = no such curve, though single readings can be large; an effect the other way counts as inactive or inconclusive. Potency is the fitted concentration of half-maximal effect.

SMILES | KB-V1 MDR tox | SW480 rerep | HT1080 IDH1KD tx | HT1080NT lethal | KB-3-1 tox | MCF10A rerep
COc1ccccc1-c1cccc(-c2nc(C(=O)Nc3nccs3)cc3c2[C@H](CCO)N(C(C)=O)C3)c1 | ? | · | ? | ? | i | ·
CCOC(=O)c1sc(=S)n(C)c1NC(=O)c1ccc(OC)cc1 | i | 0% | 0% | 1% | i | -1%
N#CC1=C2SCC(O)(c3ccccc3)N2C(=O)CC1c1ccccc1F (stereo not given) | ? | ? | 16µM* | ? | 9.2µM* | 23µM*
CCOc1ccc(-n2ccnc2SCC(=O)Nc2cc(C)on2)cc1 | 15µM* | 3% | -9% | 1% | i | -2%
Cc1ccc2nc(SCC(=O)Nc3ccc(C(N)=O)cc3)[nH]c2c1 | i | -2% | 17% | 25% | i | -4%
S=c1[nH]nc(Cc2ccccc2)n1Cc1ccco1 | ? | -6% | ? | 35µM* | i | -5%
CCOC(=O)C1=C(CS(=O)(=O)c2c(C)cc(C)cc2C)NC(=O)NC1c1cccc(OC)c1 (stereo not given) | i | · | · | · | i | ·
C=C1C(=O)O[C@@H]2[C@H]1CC[C@H](C)[C@]1(O)CCC(=O)[C@@]21C | i | ? | ? | ? | ? | 23µM*
O=C(COc1ccc(S(=O)(=O)N2CCOCC2)cc1Cl)NC1CCCCC1 | · | 3% | -9% | -6% | · | 2%
COc1ccc2nc(SCC(=O)N3CCCCC3)c(C#N)cc2c1 | i | -41% | -1% | -2% | i | 3%
COCCCCC(=NOCCN)c1ccc(C(F)(F)F)cc1 | · | ? | · | · | · | 24%
O=[N+]([O-])c1nc2ccccc2[nH]1 | 18µM* | 2% | 9% | 22% | ? | 1%
CS(=O)(=O)N(CC(=O)NC1CCCCC1)Cc1ccc(F)cc1 | ? | -1% | 0% | 3% | i | 3%
Cc1cc(C)n(-c2nc3ccccc3c(=O)n2OCC(=O)OCc2ccccc2)n1 | i | ? | ? | ? | 23µM* | 8%
C=C(C)CNC(=S)Nc1cccc(N)n1 | i | 4% | 21% | 8% | i | -9%
Cc1ccc(CN(Cc2cc3cc4c(cc3[nH]c2=O)OCCO4)Cc2nnnn2Cc2ccco2)cc1 | 15µM* | ? | ? | -29% | i | ?
Cc1c(CCOC(=O)c2cc([N+](=O)[O-])cc([N+](=O)[O-])c2)sc[n+]1CC(=O)c1ccccc1 | i | -25% | 8% | 0% | i | 1%
COc1cc(OC)c2c(-c3cccc(-c4ccc(OC(F)(F)F)cc4)c3)cc(=O)oc2c1 | i | -68% | 5% | 5% | i | -2%
C=CC[C@H](CC(=O)N(CCO)Cc1ccccc1)C(=O)N[C@@H](COC(=O)[C@@H](CC=C)Cc1ccc(F)cc1)Cc1c[nH]c2ccccc12 | i | 21µM* | ? | ? | i | 18µM*
CCCN(CC(=O)Nc1ccccc1C)C(=O)C1CC(=O)N(c2ccc(CC)cc2)C1 (stereo not given) | i | 1% | 2% | 5%[9.24 µM] | i | -3%
CCOc1ccc(S(=O)(=O)Nc2ccc3c(c2)n(C)c(=O)n3C)cc1 | 15µM* | -6% | -24% | ? | ? | 14%
CC(C)c1ccc(S(=O)(=O)Nc2cc3c(cc2NCc2ccccc2)n(C)c(=O)n3C)cc1 | ? | · | · | · | 23µM* | ·
CCc1ccc2c(c1)C1(NN=C(c3ccc(C)cc3)S1)C(=O)N2 (stereo not given) | ? | ? | 21µM* | ? | ? | 6.5µM*
Cc1ccc(C(=O)NCC(c2cccs2)S(=O)(=O)c2cccs2)cc1 (stereo not given) | ? | · | · | · | 21µM* | ·
COc1ccc(C(=O)C2CCCN(Cc3cnc(N4CCCC4)s3)C2)cc1OC (stereo not given) | i | -1% | -11% | -18% | i | -2%
SMILES | KB-V1 MDR tox | SW480 rerep | HT1080 IDH1KD tx | HT1080NT lethal | KB-3-1 tox | MCF10A rerep
O=C(NCCS(=O)(=O)NCCc1ccccc1)c1ccccc1 | 16µM* | -5% | -4% | -1% | i | 0%
Cc1cccc(CCNc2ncnc3onc(-c4ccc(Cl)cc4)c23)c1 | 21µM* | · | · | · | i | ·
NS(=O)(=O)c1ccc(-c2ccc(C=C3C(=O)c4ccccc4C3=O)o2)cc1 | ? | -6% | 7% | 19% | i | 1%
CCc1nc2ccc(Cc3ccc4nc(CC)[nH]c4c3)cc2[nH]1 | i | 3.3µM* | -1% | -19% | ? | 1%
COc1ccccc1Cc1c(C2CCCCC2)nc2ccc(C)cn12 | i | · | ? | 13µM* | i | ·
Cc1ccc(-c2n[nH]c(=S)n2C)cc1Cl | 2.9µM* | -2% | 20% | 11% | 4.1µM* | -2%
COc1cc(/C=N/NC(=O)c2cc(-c3ccccc3)nc3ccccc23)ccc1O | i | 0% | ? | -25% | i | 16%
CN(CCC(=O)Nc1ccc2c(c1)OCO2)Cc1ccccc1 | i | -2% | -7% | -2% | i | -2%
CC1CN(S(=O)(=O)c2ccc(C(=O)NCCCn3ccnc3)cc2)CC(C)O1 (stereo not given) | i | 5.8µM* | 1.8µM* | 2.1µM* | i | 3.7µM*
COc1ccc(Cl)cc1NC(=O)c1cccc([N+](=O)[O-])c1O | 21µM* | -3% | ? | ? | 12µM* | ?
COC(=O)C1=C(C)NC(C)=C(C(=O)OCCN(C)Cc2ccccc2)C1c1cccc([N+](=O)[O-])c1 (stereo not given) | 18µM* | ? | ? | -28% | i | ?
O=C1Nc2ccccc2-n2nnnc2C1N1CCN(c2ccccn2)CC1 (stereo not given) | ? | · | 5% | 4% | i | ·
CCC1(C)Cc2c(sc3nc(NN)n(C)c(=O)c23)CO1 (stereo not given) | ? | ? | ? | ? | i | 21µM*
COc1ccc(C)cc1NC(=S)N1CC(C)OC(C)C1 (stereo not given) | i | -4% | 17% | 11% | i | -14%
Cc1nc(SCc2nc3ccc(Cl)cc3[nH]2)c2oc3ccccc3c2n1 | i | 25% | · | · | i | ?
Nc1nc(-c2ccccc2)nc2sc3c(c12)CCCC3 | 23µM* | ? | -10% | -4% | i | ?
COc1ccc(CNC(=O)c2cc3c(=O)n4ccccc4nc3n(Cc3cccnc3)c2=N)cc1 | i | 18% | -6% | 4% | i | ?

From PubChem
